Test results as given in PubChem BioAssay AID1159580 (chemical genetic matrix, 2015).
Hit rate of the full screen: of about 5,500 compounds, about 2,000 (36%) were called active. Inconclusive results (about 18%) are left out. Rule as the data show it: active = normalized growth mostly below about 0.91 (no sharp cut-off); inconclusive = no clear call, values can overlap the other calls; inactive = mostly above about 0.92. The list shows a part of the results.

Assay: chemical genetic growth profiling, strain panel (AID 1159580);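 also: tested at 20 µM; growth read once vehicle control cultures reached saturation at 30 °C; 1 = growth at the plate median or of vehicle wells; lower values mean less growth of the strain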
Conditions: S. cerevisiae deletion strains, growth OD

Measured: normalized growth

COc1cc([C@@H]2c3cc4c(cc3[C@@H](O)C3COC(=O)C32)OCO4)cc(OC)c1O (stereo not given in full)
inactive: locus YAL021C, strain ccr4, hits give low values 0.971 | locus YAL026C, strain drs2, hits give low values 0.982 | locus YAL030W, strain snc1, hits give low values 0.986 | locus YBL061C, strain skt5, hits give low values 0.988 | locus YBR009C, strain hhf1, hits give low values 0.988 | locus YBR023C, strain chs3, hits give low values 1 | locus YBR171W, strain sec66, hits give low values 0.996 | locus YBR231C, strain swc5, hits give low values 1 | locus YBR279W, strain paf1, hits give low values 0.997 | locus YCL011C, strain gbp2, hits give low values 0.988 | locus YCL016C, strain dcc1, hits give low values 0.981 | locus YCL061C, strain MRC1, hits give low values 0.978 | locus YCL069W, strain vba3, hits give low values 0.985 | locus YCR088W, strain abp1, hits give low values 0.988 | locus YDL005C, strain med2, hits give low values 0.979 | locus YDL040C, strain nat1, hits give low values 0.981 | locus YDR001C, strain nth1, hits give low values 0.977 | locus YDR069C, strain doa4, hits give low values 0.988 | locus YDR137W, strain rgp1, hits give low values 1 | locus YDR159W, strain sac3, hits give low values 0.994 | locus YDR195W, strain ref2 0.944 | locus YDR297W, strain sur2, hits give low values 0.989 | locus YDR334W, strain swr1, hits give low values 0.977 | locus YDR335W, strain msn5, hits give low values 0.985 | locus YDR392W, strain spt3, hits give low values 1.01 | locus YEL003W, strain gim4, hits give low values 0.997 | locus YEL037C, strain rad23, hits give low values 0.981 | locus YEL061C, strain CIN8 (second series), hits give low values 0.991 | locus YER015W, strain faa2, hits give low values 0.993 | locus YER016W, strain bim1, hits give low values 0.987 | locus YER111C, strain swi4, hits give low values 0.981 | locus YER155C, strain BEM2 (second series), hits give low values 1.01 | locus YFR010W, strain ubp6, hits give low values 0.973 | locus YGL167C, strain pmr1, hits give low values 0.975 | locus YGL173C, strain kem1, hits give low values 0.992 | locus YGL227W, strain vid30, hits give low values 0.995 | locus YGL240W, strain doc1, hits give low values 1.01 | locus YGL253W, strain hxk2, hits give low values 0.934 | locus YHR013C, strain ard1, hits give low values 0.964 | locus YHR027C, strain rpn1, hits give low values 0.986 | locus YHR030C, strain SLT2, hits give low values 1.03 | locus YHR079C, strain IRE1, hits give low values 1.04 | locus YHR142W, strain chs7, hits give low values 0.971 | locus YJL092W, strain hpr5, hits give low values 0.977 | locus YJL095W, strain BCK1 (second series), hits give low values 0.981 | locus YJL095W, strain BCK1, hits give low values 1.02 | locus YJL115W, strain asf1, hits give low values 0.966 | locus YJL129C, strain trk1, hits give low values 0.977 | locus YJL154C, strain vps35, hits give low values 0.985 | locus YJL164C, strain tpk1, hits give low values 0.967 | locus YJL166W, strain qcr8, hits give low values 0.997 | locus YJL187C, strain SWE1, hits give low values 1 | locus YJR066W, strain TOR1, hits give low values 0.993 | locus YKL160W, strain elf1, hits give low values 0.973 | locus YKR026C, strain gcn3, hits give low values 0.991 | locus YKR091W, strain srl3, hits give low values 0.978 | locus YLL001W, strain dnm1, hits give low values 0.953 | locus YLL026W, hits give low values 0.987 | locus YLL041C, strain sdh2, hits give low values 0.979 | locus YLR027C, strain aat2, hits give low values 0.991 | locus YLR113W, strain HOG1, hits give low values 1.03 | locus YLR221C, strain rsa3, hits give low values 1.02 | locus YLR258W, strain gsy2, hits give low values 0.985 | locus YLR262C, strain YPT6 (second series), hits give low values 1.05 | locus YLR320W, strain mms22, hits give low values 1.02 | locus YLR342W, strain FKS1, hits give low values 0.986 | locus YLR357W, strain rsc2, hits give low values 0.966 | locus YLR370C, strain arc18, hits give low values 0.983 | locus YLR384C, strain iki3, hits give low values 0.982 | locus YML120C, strain ndi1, hits give low values 0.985 | locus YMR058W, strain fet3, hits give low values 0.979 | locus YMR125W, strain sto1, hits give low values 0.979 | locus YMR129W, hits give low values 0.997 | locus YMR205C, strain PFK2, hits give low values 0.965 | locus YMR231W, strain pep5, hits give low values 0.977 | locus YNL071W, strain lat1, hits give low values 0.991 | locus YNL183C, strain NPR1, hits give low values 0.997 | locus YNL209W, strain ssb2, hits give low values 0.993 | locus YNL248C, strain rpa49, hits give low values 0.959 | locus YNL322C, strain KRE1 (second series), hits give low values 0.991 | locus YNR049C, strain mso1, hits give low values 0.986 | locus YOR001W, strain rrp6, hits give low values 0.979 | locus YOR070C, strain gyp1, hits give low values 0.983 | locus YOR080W, strain dia2, hits give low values 1 | locus YOR083W, strain WHI5, hits give low values 0.982 | locus YOR106W, strain vam3, hits give low values 0.958 | locus YOR231W, strain MKK1, hits give low values 1.03 | locus YOR265W, strain rbl2, hits give low values 0.987 | locus YOR270C, strain vph1, hits give low values 0.94 | locus YOR290C, strain snf2, hits give low values 0.952 | locus YPL051W, strain arl3, hits give low values 1.03 | locus YPL078C, strain atp4, hits give low values 0.949 | locus YPL106C, strain sse1, hits give low values 0.99 | locus YPL240C, strain hsp82, hits give low values 0.994 | locus YPL256C, strain CLN2, hits give low values 1.02
